# In the library only some 8.7% were active in any assay of this set; here they are far more common.
# 12-LOX inh: ALOX12 (human) lipoxygenase inhibition; P18054; purified 12hLO, xylenol orange hydroperoxide absorbance; Potency, µM (top dose mostly 108 µM), hits mostly inhibitors; 580,000 compounds, 1.1% hits
#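 Purified human 12hLO at 150 nM in 25 mM Hepes, 0.01% Triton X-100, pH 7.0, preincubated 15 min at room temperature with compound. Reaction started with 40 uM arachidonic acid, 30 min at room temperature. Hydroperoxide measured by Fe-xylenol orange, 573/405 nm absorbance ratio.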
# HP1b chromo inh: HP1-beta chromodomain-methylated histone interaction inhibition; P83916; AlphaScreen HP1-beta / biotin-H3K9me3 peptide binding; Potency, µM (highest dose often 114 µM), actives largely listed as inhibitors; 390,000 compounds, 0.56% hits; also: nearly all actives have a fitted effect of over 70% in size
# Target sequence (P83916 whole entry, looked up): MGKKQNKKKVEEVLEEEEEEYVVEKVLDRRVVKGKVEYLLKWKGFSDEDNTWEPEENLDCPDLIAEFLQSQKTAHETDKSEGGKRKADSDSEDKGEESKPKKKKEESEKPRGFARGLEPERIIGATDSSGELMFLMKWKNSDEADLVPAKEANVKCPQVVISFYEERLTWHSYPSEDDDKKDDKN
#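 HP1-beta protein (50 nM final) preincubated 30 min at room temperature with biotinylated H3(1-18)K9me3 peptide (50 nM) in PBS pH 7.4, 0.01% Tween-20, then compound added for 30 min. AlphaScreen streptavidin donor/nickel chelate acceptor beads (10 ug/mL final), 30 min dark, luminescence read.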
# BAZ2B block: BAZ2B (human) inhibition; AlphaScreen BAZ2B-H3K14Ac peptide displacement; Potency, µM (doses to about 114 µM), hits mostly inhibitors; 360,000 compounds, 4.4% hits; AID 504333; also: nearly all actives have a fitted effect of over 60% in size
#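 Compounds, titrated to a top concentration of 110 uM, were incubated 30 min at room temperature with preformed BAZ2B/acetyl-K14 H3 peptide complex (50 nM each). Proximity signal was measured by AlphaScreen after 20 min with beads.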
# G9a block: G9a (human) methyltransferase inhibition; G9a H3K9 monomethylation, AlphaScreen, 2 h; Potency, µM (series often up to 102 µM), actives largely listed as inhibitors; 350,000 compounds, 8.8% hits; Q96KQ7; also: nearly all actives have a fitted effect of over 75% in size
# Target sequence (Q96KQ7 913-1193 limits assumed): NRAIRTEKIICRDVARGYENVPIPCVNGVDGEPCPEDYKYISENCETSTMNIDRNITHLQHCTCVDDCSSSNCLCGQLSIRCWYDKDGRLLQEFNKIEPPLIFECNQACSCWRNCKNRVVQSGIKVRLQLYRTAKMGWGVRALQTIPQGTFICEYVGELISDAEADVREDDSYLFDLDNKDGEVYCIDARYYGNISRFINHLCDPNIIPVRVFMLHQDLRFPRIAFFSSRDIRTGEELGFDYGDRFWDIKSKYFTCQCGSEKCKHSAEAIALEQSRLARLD
#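 G9a (20 nM) was preincubated 15 min with compound, then reacted 2 h at room temperature with 500 nM biotin-H3K9 peptide and 20 µM SAM. Monomethyl-H3K9 detected by AlphaScreen using anti-H3K9me1 antibody.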
# Sfp inh: Sfp phosphopantetheinyl transferase inhibition | AID 1490 | Potency, µM, most hits filed as inhibitors | Biochemical Sfp PPTase activity, qHTS | 310,000 compounds, 3.5% hits;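 also: the enzyme is Sfp with the accession as filed and its product quenches rhodamine fluorescence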
#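 Step 1, compound plus 15 nM Sfp-PPTase, 15 min, room temperature. Step 2, add rhodamine-CoA (5 uM) and BHQ-2-YbbR (12.5 uM). Step 3, read 525/598 nm fluorescence at 0 and 30 min.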
# JMJD2A Tudor: inhibitors of human JMJD2A Tudor domain. AlphaScreen JMJD2A-Tudor / H3K4me3 peptide binding. Potency, µM (titrated, usually from 114 µM), most hits filed as inhibitors. 390,000 compounds, 4.4% hits. AID 504339; also: nearly all actives have a fitted effect of over 50% in size
# Numbers stand for hits; - = inactive; ? = inconclusive; . = no result shown; [ ] = another dose, or the depositor's remark. Calls follow the shape of the dose curve; as a rule, active = well fitted curve in the direction sought with a large enough effect; inconclusive = small, poorly fitted or top-dose-only effect, or another doubt; inactive = no such curve, though single readings can be large; an effect the other way counts as inactive or inconclusive.
SMILES,12-LOX inh,HP1b chromo inh,BAZ2B block,G9a block,Sfp inh,JMJD2A Tudor
COCc1nnc(NC(=O)c2ccc(NC(=O)C(C)C)cc2)s1,-,-,-,-,-,-
Cc1nc2ccc(NC(=O)c3cc4c(s3)CCC4)cc2s1,-,.,.,.,.,.
COc1ccc(C[C@](C)(N)C(=O)O)cc1OC,?,-,-,?,.,-
O=C(NNC(=O)c1cccs1)c1ccco1,-,-,-,-,89µM,-
CCN(CCC(F)(F)F)C(=O)NCc1cccc2cccnc12,-,.,.,.,.,.
CN(C)c1cccc2c1c(NC(=O)Nc1ccccc1)nn2C,?,-,-,35µM,-,?
Cc1nn(CC(=O)NC2CC(c3nnc(CN(C)C)n3C)C2)c(C)c1Cl (stereo unspecified),-,.,.,.,.,.
Cc1nccn1CCc1n[nH]c(=S)n1Cc1ccccc1,-,-,-,2µM,-,40µM
ClC(Cl)(c1nnnn1-c1ccccc1)c1nnnn1-c1ccccc1,?,?,56µM,0.56µM,2.8µM,20µM
CCCC1=NN(C(=O)CSCc2ccccc2Cl)C(O)(C(F)(F)F)C1 (stereo unspecified),-,.,.,.,.,.
COc1ccc(NC(=O)O[C@@H]2CC[C@]3(C)C(CC[C@H]4OC(=O)C[C@H]43)[C@]2(C)CO)cc1 (stereo partly specified),-,.,.,.,.,.
COc1ccc(-c2nc(-c3cccs3)c(-c3cccs3)[nH]2)cc1O,-,-,44.7µM,?,-,?
Cc1cccc2nc(-c3ccccn3)c(Nc3ccccc3)n12,-,-,8.9µM,-,.,40µM
CCOC(=O)[C@]12CCC=C1N(Cc1ccc3c(c1)OCO3)C(=O)[C@H](CC(=O)NCCc1ccccc1OC)C2,39.8µM,.,.,.,.,.
Cc1ccc(C)c(S(=O)(=O)Nc2cccc3cccnc23)c1,-,.,.,.,.,.
COc1ccccc1CN1CCN(Cc2nc(-c3ccc(C)cc3)oc2C)CC1,-,-,-,-,-,?
O=C/C(=C\Nc1ccc(Cl)cn1)c1nc2ccccc2o1,?,-,-,?,?,13µM
COc1ccc(-n2c(Cc3cccn3C)nnc2SCC(=O)Nc2ccccc2OC)cc1,-,-,?,45µM,-,-
CCOc1ccc2nc(NC(=O)C(NS(=O)(=O)c3cccs3)C(C)C)sc2c1 (stereo unspecified),-,-,-,-[12.7 µM],-,-
CC[C@@]1(O)CCN(C(=O)c2cccc(-c3cccc(OC)c3)c2)C[C@H]1O,-,.,.,.,.,.
CC(C)N1C(=O)C2(CCCC2)C1C(=O)Nc1cccc(OC(F)(F)F)c1 (stereo unspecified),-,.,.,.,.,.
COc1ccccc1-c1ccnc(-c2nnc(C)n2-c2ccccc2)c1,-,.,.,.,.,.
CC(C)Sc1nnc(CNC(=O)C23CC4CC(CC(C4)C2)C3)n1Cc1ccccc1,-,-,-,31.6µM,-,-
CCOC(=O)c1ccc(S(=O)(=O)N2CC(=O)Nc3ccccc32)cc1,?,-,-,10µM,-,-
CCn1nnnc1NC(=O)c1cc(OC)c(OC)c(OC)c1,-,-,-,-,-,79.4µM
SMILES,12-LOX inh,HP1b chromo inh,BAZ2B block,G9a block,Sfp inh,JMJD2A Tudor
O=C1c2c(nc(CNCC3CC3)n2Cc2ccccc2)NCCN1Cc1ccccc1,-,.,.,.,.,.
CC[C@H]1CN(C(=O)c2ccnc(Cl)c2)CC[C@H]1CC(=O)N1CCOCC1,-,.,.,.,.,.
COCCNC(=O)c1ccc(Cn2c(=S)[nH]c3cc4c(cc3c2=O)OCO4)cc1,-,-,-,?,-,28.2µM
CCOc1ccc(CN(CCc2ccc3c(c2)OCO3)Cc2cc(OC)cc(OC)c2)cc1,?,?,?,1.4µM,.,4µM
N#Cc1ccccc1S(=O)(=O)N1CCN(c2nc(-c3cccnc3)nc3ccccc23)CC1,-,-,-,50.1µM,.,?
OCC1(Cc2ccccc2)CCN(C2CCN(c3ccc(F)c(F)c3)CC2)CC1,50.1µM,-,-,-,-,-
COc1cccc(NS(=O)(=O)c2ccc3[nH]cc(C(=O)N(C)Cc4ccco4)c(=O)c3c2)c1,?,-,-,-,-,?
O=[N+]([O-])c1ccc(-c2nc(C(Cl)Cl)c3ccccc3n2)cc1,?,-,?,22.4µM,-,-
COc1cccc(CNc2ncnc3cc(Cl)ccc23)c1,-,-,-,-,-,-
O=C(CCc1ccccc1)NCc1nnc2ccc(-c3ccccc3)nn12,-,.,.,.,.,.
Cc1cccc(C)c1NC(=O)C1C2C=CC(C2)C1C(=O)O (stereo unspecified),-,-,-,.,-,-
O=C(O)c1ccccc1-c1nc2cc(Cl)ccc2c(=O)n1O,-,-,79µM,-,-,-
COc1cc2[nH]c(=O)[nH]c(=O)c2cc1OC,-[22.9 µM],.,.,-[5.15 µM],-,.
COc1cccc(NC(=O)CSc2nnc(C3CCCCC3)n2-n2cccc2)c1,-,.,.,.,.,.
NS(=O)(=O)c1ccc(NN=C2CCN(Cc3ccccc3)CC2)c([N+](=O)[O-])c1,-,-,-,45µM,-,-
Cc1ccc(S(=O)(=O)N2CCN(C(=O)c3ccc(Cn4nnc5ccccc54)cc3)CC2)cc1,-,.,.,.,.,.
CCN(Cc1nccn1C)C(=O)c1cc(-c2cnc(N)nc2)nc2c(C)cccc12,-,.,.,.,.,.
CCCCn1cnc2c1c(=O)n(CC(=O)Nc1ccc(C)c(F)c1)c(=O)n2CCCC,-,.,.,.,.,.
CCCCNC(=S)N/N=C/c1cc(C)ccc1C,50µM,-,-,-,-,-
CC(C)OC(=O)c1ccccc1,-,.,.,.,.,.
COc1ccc(-n2c(SCC(=O)O)nc3sc4c(c3c2=O)CCCC4)cc1,-,-,-,?,-,-
O=C(O)c1c(Cl)c(Cl)c(Cl)c(Cl)c1C(=O)N1CCCCCC1,-,-,-,.,-,-
CC1CNC(Cc2ccccc2)CN1C(=O)OC(C)(C)C (stereo unspecified),-[12.5 µM],.,.,.,.,.
Cc1ccc(C)c(S(=O)(=O)N2[C@@H]3CC[C@H]2CC(NC(=O)c2ccc(F)cc2)C3)c1 (stereo partly specified),-,.,.,.,.,.
CC(/C=N/NC(=O)Cn1cnc2c1c(=O)n(C)c(=O)n2C)=C\c1ccco1,-,-,-,.,39.8µM,-
SMILES,12-LOX inh,HP1b chromo inh,BAZ2B block,G9a block,Sfp inh,JMJD2A Tudor
CN(C)S(=O)(=O)c1cc(NC(=O)CN2CCN(c3ccccc3)CC2)ccc1Cl,-,-,-,-,-,-
CCCn1c(NCc2ccc(N(C)C)cc2)nc2ccccc21,-,-,?,50.1µM,-,?
CN(C)C(=O)COc1ccc(S(=O)(=O)c2ccc(OCC(=O)N(C)C)cc2)cc1,-,-,-,50µM,-,-
O=C(/C=C/C=C/c1ccccc1)c1ccco1,?,-,?,50µM,?,-
Cc1ccc(N2C(=O)C3C4C=CC(CNC(=S)N5CCN(c6ccccn6)CC5)(O4)C3C2=O)cc1 (stereo unspecified),-,?,-,2.2µM,28µM,?
NNC(=O)c1cc(O)c(O)c(O)c1,?,45µM,18µM,8.9µM,32µM,1.8µM

# Bioassay records (PubChem BioAssay)
